From PubChem
Most compounds without a hit are left out; they make up all but 4.7% or so of the library.
D1 agonist = agonists of human D1 dopamine receptor; P21728; HEK293 T-REx D1 cells, calcium flux, agonist mode; activation, % at 2 µM; 1% of 360,000 active; AID 504660
Target sequence (P21728 whole entry, looked up): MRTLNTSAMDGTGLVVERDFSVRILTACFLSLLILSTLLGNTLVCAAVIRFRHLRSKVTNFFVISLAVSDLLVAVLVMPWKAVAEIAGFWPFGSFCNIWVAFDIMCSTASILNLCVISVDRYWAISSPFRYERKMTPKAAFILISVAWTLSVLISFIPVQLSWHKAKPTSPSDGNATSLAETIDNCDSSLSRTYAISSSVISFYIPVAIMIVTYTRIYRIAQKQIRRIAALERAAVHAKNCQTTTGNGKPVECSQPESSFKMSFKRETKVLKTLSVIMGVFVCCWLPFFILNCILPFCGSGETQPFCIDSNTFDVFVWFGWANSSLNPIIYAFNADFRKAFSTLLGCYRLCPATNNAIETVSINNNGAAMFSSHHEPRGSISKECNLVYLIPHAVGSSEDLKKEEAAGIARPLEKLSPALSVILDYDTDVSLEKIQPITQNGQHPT
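Agonism was scored from calcium flux recorded over 180 s (1 read/s) after pintool compound addition, following a 10-cycle baseline. Cells were inducible force-coupled HEK293 TREx D1, plated overnight at 30 C and loaded with no-wash calcium dye.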
TRHR PAM = allosterically enhances the human TRH receptor; P34981; TRHR cells, fluo-8 calcium fluorescence, EC20 TRH enhancement; enhancement, % at 2 µM; 0.66% of 360,000 active; in the data active means enhancement above about 30%
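Enhancer read-out: after compound pinning and an initial kinetic agonist-mode read, an EC20 of TRH (10 nM final) was injected and fluo-8 calcium signal (Ex 480/Em 530) followed at 1 s/cycle for 100 cycles in TRHR-expressing cells.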
D1 antagonist = blocks dopamine activation of the human D1 receptor. P21728. HEK293 TREx D1 cells, calcium flux, dopamine EC80; stronger effect = lower value. activity change, negative = inhibition, % at 10 µM. 3.2% of 360,000 active. AID 504652; in the data active means activity change below about -30%
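Cells carrying a force-coupled, tetracycline-inducible human D1 receptor report calcium flux. Each well gets a 10 s baseline, compound with 180 s monitoring, then an EC80 dopamine stimulus with a second 180 s kinetic read.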
TRHR ag = TRH receptor (human) agonism; P34981; TRHR cells, calcium flux fluo-8, FDSS agonist mode; activation, % at 2 µM; 0.18% of 360,000 active
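Steps: seed TRHR cells overnight; add fluo-8 no-wash Ca dye, RT 30 min–1.5 h; record 10 s baseline; pin-transfer compounds; monitor fluorescence 1 cycle/s for the agonist window. Calcium increases flag candidate agonists.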
D1 PAM = enhances dopamine response at the human D1 receptor. P21728. HEK293 TREx D1 cells, calcium flux, dopamine EC20 potentiation. potentiation, % at 10 µM. 0.036% of 360,000 active; in the data active means potentiation above about 30%
Large screens that a line does not name were inactive; ! = not active in a repeat. Unless noted, no stated cut-off is given here; in the data, active means activation above about 30%; inactive means the rest.

C/C=C/c1ccc(OCC(=O)Nc2ccc(OC)c(OC)c2)c(OC)c1	D1 antagonist -38
Fc1ccccc1CNCCCSc1nnnn1-c1ccccc1	none
O=C(Nc1ccc2c(c1)OCO2)Nc1ccc2c(c1)OCO2	none
CCN1CCN(c2ccc(S(=O)(=O)N3CCCCC3)cc2NC(=O)/C=C/c2cc(OC)ccc2OC)CC1	TRHR PAM 30
CCOC(=O)Cn1c(-c2cccs2)cc2cc(Cl)ccc21	none
COc1ccc(CCNC(=O)c2cc(-c3cc(Cl)ccc3O)n[nH]2)cc1OC	D1 antagonist -32
CCCCCC(=O)Nc1cccc(C2=NOC3(C2)C[C@H](C(N)=O)N(C(=O)CCCCC)C3)c1 (stereo partly specified)	none
CCN(CC)C(=O)c1ccc(CS(=O)(=O)Cc2ccccc2)cc1	D1 antagonist -30.7
Cc1oc2c(cc(NS(=O)(=O)c3ccc(Cl)cc3)c3ccccc32)c1C(=O)O	none
CCC(C(=O)OCC(=O)NC(=O)c1ccccc1)c1ccccc1 (stereo unspecified)	D1 agonist 70.3
CN(C)c1ccc(/C=C2\SC(=O)N(CC(O)Cn3c4ccccc4c4ccccc43)C2=O)cc1 (stereo unspecified)	D1 agonist 45.7
Cc1ccc(C(=O)N2CCN(c3cccc(Cl)c3)CC2)cc1-n1c(C)nc2cccnc21	none
COc1ccccc1OC1OC2COC(c3ccco3)OC2C(O)C1NC(C)=O (stereo unspecified)	none
CCC(=O)N1c2ccccc2CC1C(=O)NCc1ccc(CC)cc1 (stereo unspecified)	none
O=C(NCCCN1CCCC1=O)c1cccc(Oc2ccccc2)c1	none
CCC(C(=O)Nc1cccc(Cl)c1C)n1nc(C)c2sc3ccccc3c2c1=O (stereo unspecified)	none
COCCNc1ncnc2c1[nH]c1ccccc12	D1 antagonist -37.1
Cc1ccc2nc3c(c(Nc4ccccc4)c2c1)CCC3	none
COc1cccc(CNC(=O)c2cccc(NC3=NC4CS(=O)(=O)CC4S3)c2)c1 (stereo unspecified)	none
O=C(Nc1ccc(OC(F)F)cc1)c1cc(S(=O)(=O)N2CCOCC2)ccc1F	none
COc1ccc(NC(=O)CNC(=O)C23CC4CC(CC(C4)C2)C3)c(OC)c1	none
CCOc1ccc(NC(=O)N(C(C)C)C2CCN(C(C)=O)CC2)cc1	none
CC1CCN(C(=O)N2c3ccccc3Sc3ccccc32)CC1	none
CC(=O)c1ccc(NC(=O)C2CCN(c3nnc(C)c4c(C)n(-c5ccccc5)nc34)CC2)cc1	none
COc1cccc(CCNC(=O)C2CCC(=O)N(Cc3cccc(OC)c3)C2)c1 (stereo unspecified)	D1 antagonist -52
O=C(OCc1nnc(-c2cccs2)o1)C1=NN(c2ccccc2)C(=O)CC1	none (no result: D1 PAM)
O=c1cc(CSc2nc3ccccc3c(=O)[nH]2)c2ccc(O)cc2o1	D1 antagonist -37.3
CC1=[N+](C)c2ccc3ccccc3c2C1(C)C	TRHR PAM 35.2
Cc1ccc(C(=O)c2cn[nH]c2-c2cc(Cl)ccc2O)cc1	D1 agonist 58
Cc1cc(OCc2cc(C(=O)N(C)CCCN3CCOCC3)no2)cc(C)c1Cl	D1 agonist 35
COc1ccc(CCN2C(=O)CN=C2Nc2ccc(F)cc2)cc1OC	D1 antagonist -39.3
N#Cc1ccc(Sc2ccccn2)c([N+](=O)[O-])c1	D1 antagonist -60
COc1ccc(CCC(=O)OCC(=O)NCc2ccc3c(c2)OCO3)cc1	none (no result: D1 PAM)
O=C(NC1CCCCC1)c1ccc(CSc2nc3ccncc3n2Cc2cccc(F)c2)cc1	none
N#Cc1nc(Nc2cccc3ccccc23)nc(NC2CCCC2)n1	D1 antagonist -35
Cc1cc(CNC(=O)c2cc(COc3ccc(F)c(F)c3)on2)nn1C	none
CCOc1ccc(NC(=O)N2CCC(c3ccc(C)cc3)C2)cc1 (stereo unspecified)	D1 antagonist -31!
CCCS(=O)(=O)c1nc(S(=O)(=O)c2ccc(C)cc2)c(N(C)Cc2ccccc2)s1	D1 agonist 35.4
COCCNC(=O)c1nn(-c2ccc(C)cc2)c(=O)n(C)c1=O	none
COc1ccc(C2(O)CCN(CCCCOc3ccccc3)CC2)cc1	D1 agonist 36
Cc1ccc(NC(=O)C2CCN(S(=O)(=O)c3ccc(Cl)c(C(F)(F)F)c3)CC2)nc1	D1 antagonist -39.1
CNCCOCC(O)CSc1ccccc1 (stereo unspecified)	none
Cc1nn(CCc2nn[nH]n2)c2nc(-c3ccc(C4CCCCC4)cc3)cc(C(F)(F)F)c12	D1 antagonist -46
CCN(CC)S(=O)(=O)c1ccc(C(=O)N2CC(=O)Nc3ccc(F)cc3C2c2ccccc2)cc1 (stereo unspecified)	none
CN(C)/C=N/c1nc2nccc(-c3ccccn3)n2n1	TRHR PAM 33.6
O=C(CSc1nnc(Cn2c(=O)sc3ccccc32)n1-c1ccccc1)N1CCOCC1	none
COc1ccc(-n2nnnc2C2CCN(S(=O)(=O)c3cc(Cl)ccc3OC)CC2)cc1	none
COC(=O)C1=C(CS(=O)(=O)c2ccc(C)cc2C)NC(=O)NC1c1ccc(C)cc1 (stereo unspecified)	none
Cc1cc(Cl)ccc1NC(=S)NCc1ccccc1Cl	D1 antagonist -32
Cc1ccc(NC(=O)c2cc([N+](=O)[O-])ccc2NCc2cccnc2)cc1	D1 antagonist -36
CCOC(=O)c1ccc(Nc2nc3ccccc3n3c(C)nnc23)cc1	none
COc1cc(-c2nnc(SCC(=O)N(C)C3CCCCC3)o2)cc(OC)c1OC	none
COc1ccc(OC)c(NC(=O)C(=O)N/N=C/c2ccccc2[N+](=O)[O-])c1	D1 antagonist -34.5
CCCCCC(=O)N1CC2(CC(c3cccc(NC(=O)CC(c4ccccc4)c4ccccc4)c3)=NO2)C[C@@H]1C(N)=O (stereo partly specified)	D1 antagonist -47.1
Cc1cc(C)n(-c2ccc(C(=O)NC3CCCCC3)cc2)n1	none
COc1ccc(OCC(=O)Nc2c(C(=O)N3CCN(C)CC3)oc3ccccc23)cc1	D1 antagonist -33.0
C/C(N)=C(/C#N)C(=O)CSc1nnc(-c2ccc(OC(F)F)cc2)o1	D1 antagonist -37.0
Cc1c(C)n(C(=O)CN2CCC(C)CC2)c2ccccc12	TRHR PAM 35
Cc1cc(OCc2cc(C(=O)NCC3(C)COC3)no2)cc(C)c1Cl	D1 antagonist -41
CC(C)CN1CCc2nc(Nc3ccc(F)cc3F)ncc2C1	none
